This is part of a sample that, as a whole, favours compounds with a hit. Of some 79,000 tested, about 15% had one in any assay. Unmarked numbers belong to inactive results. Calls of active or inactive are those of the source. Cut-off read from the data, not from the text of the source: active = growth inhibition above about 70%; inactive = the rest.
Columns and labels:
[1] = NCI Yeast Anticancer Drug Screen. Data for the rad50 strain (AID 155);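 note: 0% = growth of vehicle-only cultures of the same strain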; settings: S. cerevisiae rad50 strain growth inhibition, hits give high values
Summary of the method: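 Inhibition values express reduced yeast growth in compound-treated cultures relative to vehicle-treated controls.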

[2] = NCI Yeast Anticancer Drug Screen. Data for the mec2-1 strain (AID 157); settings: S. cerevisiae mec2-1 strain, hits give high values
Summary of the method: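 Cells of the genetically defined mec2-1 yeast strain are incubated with test compound. Inhibition of growth is calculated against vehicle-treated controls.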

[3] = NCI Yeast Anticancer Drug Screen. Data for the sgs1 mgt1 strain (AID 161);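 note: 0% = growth of cultures given vehicle only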; settings: S. cerevisiae sgs1 mgt1 strain, hits give high values
Summary of the method: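 Test agents were incubated with a DNA-repair-mutant yeast strain. Growth was then read and compared against vehicle-treated controls.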

[4] = NCI Yeast Anticancer Drug Screen. Data for the cln2 rad14 strain (AID 165);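 note: 0% = growth equal to vehicle treated cultures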; settings: S. cerevisiae cln2 rad14 strain, hits give high values
Summary of the method: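 The screen exposed genetically defined yeast (cln2 rad14) to test compounds and scored growth inhibition relative to vehicle-treated controls.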

[5] = NCI Yeast Anticancer Drug Screen. Data for the bub3 strain (AID 167); settings: S. cerevisiae bub3 mutant strain, hits give high values
Summary of the method: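 Steps: expose the mutant yeast strain to compound; grow alongside vehicle-treated cultures; measure growth; express inhibition against the vehicle cultures.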

[6] = NCI Yeast Anticancer Drug Screen. Data for the mlh1 rad18 strain (AID 175); settings: S. cerevisiae mlh1 rad18 strain growth inhibition, hits give high values
Summary of the method: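 Compound-treated yeast growth, normalised to vehicle controls. Strain bears defined DNA repair mutations.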

[7] = at 5.0 µM (retest, dose inferred, filed as 0.5)
[8] = at 50.0 µM (retest, dose inferred, filed as 5.0)

Row | SMILES | growth inhibition [1, 7] [%] | growth inhibition [1, 8] | growth inhibition ([1]; at 50.0 µM) | growth inhibition [2, 7] [%] | growth inhibition [2, 8] | growth inhibition ([2]; at 50.0 µM) | growth inhibition [3, 7] [%] | growth inhibition [3, 8] | growth inhibition ([3]; at 50.0 µM) | growth inhibition [4, 7] [%] | growth inhibition [4, 8] | growth inhibition ([4]; at 50.0 µM) | growth inhibition [5, 7] [%] | growth inhibition [5, 8] | growth inhibition ([5]; at 50.0 µM) | growth inhibition [6, 7] [%] | growth inhibition [6, 8] | growth inhibition ([6]; at 50.0 µM)
1 | O=C1C(N=Nc2ccccc2)=C(O)C2C3C=CC(C3)C12 (stereo not given) | 2 | 98% (active) | 98.8% (active) | 0 | 98% (active) | 98.5% (active) | 2 | 95% (active) | 95% (active) | 1 | 98% (active) | 99.3% (active) | 1 | 98% (active) | 98.2% (active) | 17 | 98% (active) | 98.8% (active)
2 | COC(=O)C1C2CC3c4[nH]c5cc(OC)c(Br)cc5c4CCN3CC2CC(OC(=O)c2cc(OC)c(OC)c(OC)c2)C1OC (stereo not given) | -4 | 91% (active) | 89.7% (active) | -4 | 74% (active) | 87.5% (active) | -5 | 82% (active) | 86.2% (active) | 8 | 86% (active) | 84.3% (active) | -16 | 87% (active) | 86.2% (active) | -30 | 97% (active) | 86.6% (active)
3 | Clc1ccc2ns[s+]c2c1 | 8 | 78% (active) | 73.7% (active) | 13 | 93% (active) | 48.1% | 12 | 86% (active) | 80.6% (active) | 21 | 49% | 47.8% | 26 | 96% (active) | 72.3% (active) | 17 | 85% (active) | -27.7%
4 | CCNc1nc(C(F)(F)F)nc2nc[nH]c12 | 3 | -5% | 6.15% | 1 | 4% | -5.75% | -22 | -5% | -20.1% | -5 | 0% | 92.7% (active) | -4 | -4% | 3.4% | -3 | -9% | 39.9%
5 | CCCCCCCCCCCCCCCCC/C=N\NC(=O)CCCC(=O)N/N=C/CCCCCCCCCCCCCCCCC | 1 | -3% | 98.7% (active) | -4 | -2% | 99.1% (active) | -2 | -3% | 98% (active) | 4 | 10% | 99% (active) | 7 | 25% | 99.2% (active) | 2 | -25% | 98.3% (active)
6 | Cc1occc1C(=S)Nc1ccc(Cl)c(/C=N/OC(C)C)c1 | 12 | 83% (active) | 77.5% (active) | 13 | 77% (active) | 59.2% | 13 | 80% (active) | 71.3% (active) | 24 | 81% (active) | 75.6% (active) | 22 | 86% (active) | 73.5% (active) | 17 | 91% (active) | 77.8% (active)
7 | CCCCCCC(Sc1n[nH]c(=O)[nH]c1=O)C(=O)OCC (stereo not given) | 3 | 76% (active) | 61.5% | -1 | 80% (active) | 52.9% | 1 | 88% (active) | 77.6% (active) | 3 | 83% (active) | 52% | 2 | 77% (active) | 43.5% | -2 | 89% (active) | 61.1%
8 | CCOC1(c2ccccc2)c2ccccc2S(=O)(=O)N1C (stereo not given) | -3 | 4% | 11.1% | -4 | 16% | 0.95% | 14 | 33% | 11.2% | 6 | 12% | 56.9% | 1 | 10% | 40.8% | 18 | 11% | 9%
9 | O=C1NC(CSSCC2NC(=O)N(c3ccccc3)C2=O)C(=O)N1c1ccccc1 (stereo not given) | 8 | 94% (active) | 87.9% (active) | 11 | 97% (active) | 58.9% | 16 | 99% (active) | 93.6% (active) | 1 | 90% (active) | 58.1% | 4 | 98% (active) | 55.5% | 8 | 96% (active) | 95.2% (active)
10 | Nc1ccc(-c2nc3ccccc3s2)cc1 | 21 | 96% (active) | 89.8% (active) | 2 | 100% (active) | 91.8% (active) | -3 | 99% (active) | 88.4% (active) | 8 | 85% (active) | 87.6% (active) | -2 | 99% (active) | 86.2% (active) | 10 | 98% (active) | 84.6% (active)
